Compound activity (PubChem)
IL1B secr inh: blocks inflammasome-driven IL-1 beta release; actives 4.7% (n = 360,000); THP-1 LPS/ATP IL-1B secretion, AlphaLISA, 16 h; hits give low values; activity change, % at 57.5 µM; in the data active means activity change below about -50%; inconclusive means mostly about -30% to -49%; further: on the % scale 0 is the no-effect control and ±100 the full control effect
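Secreted IL-1B measured by AlphaLISA bead assay after 16 h compound exposure of THP-1 cells; compounds (final up to 57.5 uM) added 1 h before LPS (250 ng/mL) and ATP (1.25 mM) stimulation; lower signal means less secretion.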
DT40 TDP1 CPT: DT40-hTDP1 cell growth loss with CPT | Potency, µM (titrated, usually from 46.2 µM), for the others: at the highest dose activity change, negative = growth inhibition, most hits filed as inhibitors | actives 12% (n = 420,000) | chicken DT40 Tdp1-/-;hTDP1 cells + 20 nM CPT, ATP luminescence, 48 h; further: potency means the concentration at half of the fitted maximal effect; on the % scale 0 is the no-effect control and ±100 the full control effect; nearly all actives have a fitted effect of over 55% in size
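Cell growth measured by CellTiter-Glo luminescence after a minimum 48 h, 37 C compound exposure with 20 nM CPT in Tdp1-knockout DT40 cells stably expressing hTDP1, seeded 400/well; qHTS titration format.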
TGFb SMAD3 inh: TGF-b pathway inhibition; HepG2 CAGA-GFP TGF-b/SMAD3 reporter, GFP fluorescence, 18 h; TGF-beta stimulated, 500 pg/mL final; Potency, µM (highest dose often 46.1 µM), for the others: at the top dose activity, negative = inhibition, most hits filed as inhibitors; actives 1.2% (n = 410,000); AID 588855; further: potency means the concentration at half of the fitted maximal effect; on the % scale 0 is the no-effect control and ±100 the full control effect; nearly all actives have a fitted effect of over 65% in size
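GFP signal (ex488/em500-530) from TGF-beta-stimulated HEPG2 CAGA-GFP cells, 500 pg/mL final, 18 h at 37 degrees C in DMEM plus 1% FBS, normalized to unstimulated and DMSO-stimulated controls.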
HepG2 tox: HepG2 cytotoxicity, counter-screen for TGF-b inhibitors | HepG2 CAGA-GFP viability, ATP luminescence, 18 h | Potency, µM (doses to about 46.1 µM), for inactives: at the top dose activity change, negative = cytotoxicity, actives largely listed as cytotoxic | actives 0.76% (n = 410,000) | AID 588856; further: potency means the concentration at half of the fitted maximal effect
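CellTiter-Glo luminescence gave cytotoxicity after 18 hours at 37 degrees C. The cells were HepG2 CAGA-GFP in 1% FBS DMEM, stimulated with 500 pg/mL TGF-beta after compound addition. %Activity was normalised to no-cell wells (complete cell-killing) and DMSO (no toxicity), and curves were fitted and classified.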
ASM inhibitor: inhibitors of human secretory acid sphingomyelinase. placental ASM, HMU-PC fluorogenic substrate, 60 min. actives 0.006% (n = 340,000). Potency, µM (top dose mostly 57.5 µM), for inactives: at the highest dose activity change, negative = inhibition, actives largely listed as inhibitors. P17405; further: potency means the concentration at half of the fitted maximal effect
Target sequence (P17405 47-631 limits assumed): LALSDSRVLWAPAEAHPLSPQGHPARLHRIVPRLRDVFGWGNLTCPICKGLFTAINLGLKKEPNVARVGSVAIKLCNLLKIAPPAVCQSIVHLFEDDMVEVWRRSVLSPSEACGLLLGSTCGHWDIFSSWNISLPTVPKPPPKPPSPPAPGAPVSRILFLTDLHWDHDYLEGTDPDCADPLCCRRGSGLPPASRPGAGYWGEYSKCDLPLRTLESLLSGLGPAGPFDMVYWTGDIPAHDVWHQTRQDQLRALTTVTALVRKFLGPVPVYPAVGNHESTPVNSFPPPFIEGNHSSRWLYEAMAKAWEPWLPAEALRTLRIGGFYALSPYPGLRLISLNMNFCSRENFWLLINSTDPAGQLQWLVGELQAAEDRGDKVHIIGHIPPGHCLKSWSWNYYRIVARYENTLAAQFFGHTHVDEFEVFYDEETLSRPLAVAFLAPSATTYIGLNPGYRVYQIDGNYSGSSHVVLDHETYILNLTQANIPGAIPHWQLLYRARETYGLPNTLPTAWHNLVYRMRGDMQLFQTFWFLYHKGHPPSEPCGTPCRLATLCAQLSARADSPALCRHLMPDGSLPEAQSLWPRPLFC
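Steps: dispense placental human ASM, pin compound, wait 10 min at room temperature, add HMU-PC0 substrate at 9 uM final, incubate 60 min at 37 °C, add stop solution raising pH to 10, read fluorescence.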
DT40 TDP1 no CPT: qHTS for Inhibitors of human tyrosyl-DNA phosphodiesterase 1 (TDP1): qHTS in cells in absence of CPT | Potency, µM (top dose mostly 46.2 µM), for inactives: top-dose activity change, negative = growth inhibition, hits mostly inhibitors | DT40 Tdp1-/- hTDP1 cells, no CPT, ATP luminescence, 48 h | actives 15% (n = 420,000); further: potency means the concentration at half of the fitted maximal effect; on the % scale 0 is the no-effect control and ±100 the full control effect; nearly all actives have a fitted effect of over 55% in size
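Cells were dispensed at 400 per well, compounds added by pin tool, plates incubated ≥48 hr at 37 °C, then CellTiter-Glo added for 30 min at room temperature before luminescence reading. Line: DT40 Tdp1-/- complemented with hTDP1; camptothecin omitted.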
* hit, by the source's call; ? = inconclusive; . = not tested or not shown; [ ] = remark or other dose. In the library only some 19% were active in any assay of this set; here they are far more common. Unless noted, the call rests on the fitted dose curve; in most records, active means well fitted curve in the direction sought with a large enough effect; inconclusive means small, poorly fitted or top-dose-only effect, or another doubt; inactive means no such curve, though single readings can be large; an effect the other way counts as inactive or inconclusive.

SMILES	IL1B secr inh	DT40 TDP1 CPT	TGFb SMAD3 inh	HepG2 tox	ASM inhibitor	DT40 TDP1 no CPT
CCN(CC)c1ccc(C(=O)NNC(=O)CCl)cc1	?	16.4µM*	-0.4%	-11.3%	3.1%	?
C=CCC[C@@H](Cc1ccc(F)cc1)C(=O)OC[C@H](Cc1c[nH]c2ccccc12)NC(=O)[C@@H](CC=C)CC(=O)N[C@H](CO)Cc1ccccc1	-7.7	?	?	12.6µM*	-5.2%	?
Cc1cc(C)n(-c2cccc(C(=O)NCC3Cc4cccc(-c5cccnc5)c4O3)c2)n1 (stereo not given)	.	?	.	.	.	14.6µM*
Fc1ccc(-n2cc(-c3ccccc3)c3c(NN4CCOCC4)ncnc32)cc1	-72.6*	?	-12.4%	-53.3%	-0.9%	23.1µM*
CC(=O)Nc1ccccc1	-8.2	-8.3%	-6.8%	-20.4%	2.8%	1.9%
Cn1c(CCN2CCCCC2)nc2cc(NC(=O)COc3ccc(Cl)cc3)ccc21	-83.1*	?	-21.9%	-20.9%	-1.8%	?
CC(=O)Nc1ccc(-c2csc(NC(=O)C3=COCCO3)n2)cc1	-11.4	?	9.4%	-24.6%	-5.4%	?
CC(=O)N1N=C(c2ccc(Cl)cc2)CC1c1ccc([N+](=O)[O-])cc1 (stereo not given)	-12.6	?	-2.3%	1.4%	-7.5%	?
O=C(CSc1nnc(COc2ccc(Cl)cc2)o1)N1c2ccccc2CCc2ccccc21	?	?	-8.7%	0.7%	-0.8%	14.6µM*
C(=N\Nc1nc(N2CCOCC2)nc(N2CCOCC2)n1)/c1ccncc1	8.1	-0.1%	-19.6%	15.2%	2.1%	-17.7%
CCOc1ccc(CNC(=O)CCn2nc(C)c3c(C)n(-c4ccccc4)nc3c2=O)cc1	.	-4.9%	-6.5%	2.8%	.	-17.5%
O=C1OCCC1=COCCOC=C1CCOC1=O	13.9	9.8%	0.7%	-47.7%	.	-3.5%
COc1ccccc1CNC(=O)CN1C(=O)NC2(CCCc3ccccc32)C1=O (stereo not given)	3.3	-15.6%	14.8%	-1.5%	0.6%	-11.7%
O=C(CSc1nc2ccccc2nc1Cc1ccc(Cl)cc1)N1CCCc2ccccc21	.	-1.1%	-9.2%	-16.5%	.	-29.2%
CC(/C=C/C=C(\C)C(=O)O[C@@H]1O[C@H](CO[C@@H]2O[C@H](CO)[C@@H](O)[C@H](O)[C@H]2O)[C@@H](O)[C@H](O)[C@H]1O)=C\C=C\C=C(C)\C=C\C=C(/C)C(=O)O[C@@H]1O[C@H](CO[C@@H]2O[C@H](CO)[C@@H](O)[C@H](O)[C@H]2O)[C@@H](O)[C@H](O)[C@H]1O	.	8.0%	.	.	.	3.0%
Cc1ccc(-c2nnc(N3CCC(C)CC3)c3ccccc23)cc1C	-94.7*	6.51µM*	?	-20.3%	-3.3%	9.2µM*
Cc1nc(N2CCN(C)CC2)c2c(C)c(C(=O)Nc3ccc(F)cc3)sc2n1	-78.4*	?	47.3%	1.4%	-2.3%	?
COc1ccc(-c2cc(-c3ccc(F)cc3)nc3c2COc2ccc(F)cc2-3)cc1	.	?	3.3%	-14.3%	.	?
CCC1=C(c2cc(OC)c(OC)c(OC)c2)C2(CCCC2)C(=O)O1	36.2	?	?	-2.5%	4.1%	?
COc1cccc(N=Nc2ccc3cccnc3c2O)c1	26.5	0.581µM*	?	-10.3%	-10.5%	1.16µM*
Cc1ccc(NC(=O)CC(=O)Nc2ccc(C)cc2C)c(C)c1	11.4	-11.3%	?	-3.2%	2.8%	-0.4%
O=C(CS(=O)(=O)c1ccccc1)Nc1ncc([N+](=O)[O-])s1	23.7	-2.9%	0.4%	3.6%	1.0%	-9.1%
N#Cc1cccc(C(=O)Nc2ccccc2C(=O)NC2CC2)c1	-2.9	-2.9%	-0.9%	-20.2%	-5.0%	?
CC(=O)CC1c2cc(F)ccc2C=C(c2ccsc2)N1c1ccc(C#CC2(O)CCCCC2)cc1 (stereo not given)	-5.7	?	.	.	.	23.1µM*
Cn1nnnc1Sc1ncnc2scc(-c3ccccc3)c12	-104.1*	14.6µM*	?	-27.5%	0.3%	16.4µM*
SMILES	IL1B secr inh	DT40 TDP1 CPT	TGFb SMAD3 inh	HepG2 tox	ASM inhibitor	DT40 TDP1 no CPT
CC(=O)Nc1ccc(C(=O)CSc2nnc(-c3ccccc3F)n2CCc2ccccc2)cc1	8.0	?	-2.5%	9.9%	-12.9%	13µM*
CCN1CCCC(OC(=O)c2cc(-c3ccccc3Cl)nc3ccccc23)C1 (stereo not given)	-24.5	?	?	-30.7%	-0.5%	?
CCOC(=O)c1cc2c(=O)n3ccccc3nc2n(C)c1=NC(=O)c1cc2ccccc2o1	.	-23.5%	-3.0%	-14.2%	.	-13.8%
O=C(O)COc1ccc(/C=N/NC(=O)C(O)(c2ccccc2)c2ccccc2)cc1	-9.7	-1.8%	-0.1%	0.7%	2.6%	-11.0%
O=C(Oc1c(-c2ccccc2)oc2ccccc2c1=O)c1ccccc1	0.0	?	?	-12.9%	-4.9%	10.3µM*
O=[N+]([O-])c1ccc(-n2nnnc2-c2ccccc2)c([N+](=O)[O-])c1	-64.1*	3.66µM*	10µM*	15.8µM*	-0.9%	2.91µM*
Cc1nn(CC(=O)Nc2ccc3c(c2)nc(CCN2CCCCC2)n3C)c(=O)c2ccccc12	-12.4	11.2µM*	-18.9%	7.1%	-2.3%	?
Cn1c(SCC(=O)N/N=C/c2ccc([N+](=O)[O-])s2)nnc1-c1ccc(Cl)cc1	?	13µM*	?	-39.7%	2.9%	20.6µM*
CCOC(=O)c1ccc(NC(=O)C2COc3ccccc3O2)cc1 (stereo not given)	-9.0	-9.8%	15.3%	-17.9%	-3.0%	?
CCc1ccc(NC(=O)Cn2cc([N+](=O)[O-])nc2C)cc1	20.7	-28.5%	-17.8%	-14.9%	-9.5%	-8.1%
CC(=O)c1ccc(N2CCN(c3ccnc4cc(Cl)ccc34)CC2)cc1	-3.8	?	0.4%	-3.7%	-1.3%[11.5 µM]	3.66µM*
Cc1ccc2nc(-c3ccccc3C)oc(=O)c2c1	39.5	37.1%	-0.9%	-5.3%	-0.1%	9.9%
CCOC(=O)N1CCN(C(=O)c2ccc3c(=O)n(-c4ccccc4F)c(=S)[nH]c3c2)CC1	56.1	-17.2%	1.9%	6.9%	10.8%	-6.0%
COC(=O)c1ccccc1NC(=O)Cn1c(=O)n(-c2ccc(Cl)cc2)c(=O)c2c(C)c(C)sc21	.	-28.8%	1.1%	2.3%	.	?
